Source: PubChem BioAssay (Tox21)
Inconclusive results are not listed. The source made the active and inactive calls. Unless noted, calls come from the whole dose curve; as a rule, active = well fitted curve in the direction sought with a large enough effect in the repeat runs; inconclusive = weak or mixed curves; inactive = no such curve, though single readings can be large; an effect the other way counts as inactive or inconclusive.

How the values were obtained:
[1] = biological target: Acetylcholinesterase (Homo sapiens) (UniProt P22303); assay: Acetylcholinesterase (AChE) small molecule antagonists: enzyme-based qHTS assay (AID 1347397; calls by dose curve; note: nearly all actives have a fitted effect of over 55% in size); settings: Potency: AChE enzyme activity inhibition; outcome: AChE enzyme activity inhibition
Summary of the method: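 Compound or DMSO vehicle was pin-transferred onto recombinant human AChE (50 mU/mL as dispensed) and left 30 min at room temperature. Acetylthiocholine with DTNB then started the reaction, read colorimetrically 10 min later.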

[2] = biological target: Acetylcholinesterase (Homo sapiens) (UniProt P22303); assay: Acetylcholinesterase (AChE) small molecule antagonists: fluorescence cell-based qHTS assay (AID 1347398; calls by dose curve; note: nearly all actives have a fitted effect of over 50% in size); settings: Potency: AChE activity; outcome: AChE activity
Summary of the method: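 Using neuroblastoma SH-SY5Y cells as the enzyme source, test chemicals are preincubated 30 min at 37 C; AChE-driven acetylthiocholine cleavage is then quantified by thiocholine-dependent Thiolite Green fluorescence after 40 min at room temperature.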

[3] = biological target: Acetylcholinesterase (Homo sapiens) (UniProt P22303); assay: Acetylcholinesterase (AChE) small molecule antagonists: enzyme-based qHTS assay with human liver microsomes (AID 1347399; calls by dose curve; note: nearly all actives have a fitted effect of over 60% in size); settings: Potency: qHTS inhibition; outcome: qHTS inhibition
Summary of the method: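 Recombinant human AChE (50 mU/mL in the enzyme mix) and human liver microsomes (0.25 mg/mL final) were preincubated with compound and NADPH (0.25 mg/mL final) for 30 min at 37 C. Acetylthiocholine/DTNB was then added; thiocholine was read colorimetrically after 10 min at room temperature.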

[4] = biological target: Cytochrome P450 2D6 (Homo sapiens) (UniProt P10635); assay: Cytochrome P450 Family 2 Subfamily D Member 6 (CYP2D6) small molecule antagonists: luciferase reporter qHTS assay (AID 1671196); note: nearly all actives have a fitted effect of over 50% in size; note: potency is the fitted concentration of half-maximal effect; for activity change, negative = inhibition: series mostly up to about 120 µM
Summary of the method: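 Enzyme and proluciferin substrate were first combined with test chemical for 10 min at room temperature. Adding NADPH regeneration solution started a 1 h reaction, stopped with luciferin detection reagent and read by luminescence 20 min later.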

[5] = biological target: Cytochrome P450 2C19 (Homo sapiens) (UniProt P33261); assay: Cytochrome P450 Family 2 Subfamily C Member 19 (CYP2C19) small molecule antagonists: luciferase reporter qHTS assay (AID 1671197); note: nearly all actives have a fitted effect of over 65% in size; note: potency is the fitted concentration of half-maximal effect; for activity change, negative = inhibition: series mostly up to about 120 µM
Summary of the method: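 Inhibition of CYP2C19 was scored from loss of luminescence in a P450-Glo proluciferin substrate assay, NADPH-started and run 1 h at 37C, with ketoconazole as positive control.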

[6] = biological target: Cytochrome P450 2C9 (Homo sapiens) (UniProt P11712); assay: Cytochrome P450 Family 2 Subfamily C Member 9 (CYP2C9) small molecule antagonists: luciferase reporter qHTS assay (AID 1671198); note: nearly all actives have a fitted effect of over 50% in size; note: potency is the fitted concentration of half-maximal effect; for activity change, negative = inhibition: series mostly up to about 120 µM
Summary of the method: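 CYP2C9 activity was measured with a P450-Glo proluciferin substrate. Enzyme–substrate mix was held with compound for 10 min at room temperature, then NADPH regeneration solution was added for 1 h at 37C. Luciferin product was read as luminescence.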

[7] = biological target: Cytochrome P450 1A2 (Homo sapiens) (UniProt P05177); assay: Cytochrome P450 Family 1 Subfamily A Member 2 (CYP1A2) small molecule antagonists: luciferase reporter qHTS assay (AID 1671199); note: nearly all actives have a fitted effect of over 50% in size; note: potency is the fitted concentration of half-maximal effect; for activity change, negative = inhibition: series mostly up to about 120 µM
Summary of the method: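 Compounds were incubated with CYP1A2 and a luminogenic proluciferin substrate for 10 min at room temperature before the reaction was started with NADPH regeneration solution. After 1 h, detection reagent was added and light output, proportional to CYP activity, was recorded.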

[8] = biological target: Voltage-gated inwardly rectifying potassium channel KCNH2 (Homo sapiens) (UniProt Q12809); assay: Human Ether-a-go-go-Related Gene (hERG) channel small molecule antagonists: fluorescence cell-based qHTS assay (AID 1671200)
Summary of the method: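 First, 1000 cells per well are seeded and cultured overnight at 37 C. Next, FluxOR II dye is loaded for 1 h at room temperature, protected from light. After 10 more minutes, stimulus is added and fluorescence is read.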

[9] = biological target: Cytochrome P450 3A4 (Homo sapiens) (UniProt P08684); assay: Cytochrome P450 Family 3 Subfamily A Member 4 (CYP3A4) small molecule antagonists: luciferase reporter qHTS assay (AID 1671201)
Summary of the method: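 Enzyme and proluciferin substrate are mixed with test chemicals for 10 min, then NADPH regeneration system drives turnover for 1 h at room temperature. A detection reagent halts the reaction; luminescence after 20 min gives relative activity.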
% is set by controls: 0 for no effect and ±100 for the full control effect.

Cytochrome P450 2C9 (Homo sapiens), sequence (P11712 whole entry, looked up): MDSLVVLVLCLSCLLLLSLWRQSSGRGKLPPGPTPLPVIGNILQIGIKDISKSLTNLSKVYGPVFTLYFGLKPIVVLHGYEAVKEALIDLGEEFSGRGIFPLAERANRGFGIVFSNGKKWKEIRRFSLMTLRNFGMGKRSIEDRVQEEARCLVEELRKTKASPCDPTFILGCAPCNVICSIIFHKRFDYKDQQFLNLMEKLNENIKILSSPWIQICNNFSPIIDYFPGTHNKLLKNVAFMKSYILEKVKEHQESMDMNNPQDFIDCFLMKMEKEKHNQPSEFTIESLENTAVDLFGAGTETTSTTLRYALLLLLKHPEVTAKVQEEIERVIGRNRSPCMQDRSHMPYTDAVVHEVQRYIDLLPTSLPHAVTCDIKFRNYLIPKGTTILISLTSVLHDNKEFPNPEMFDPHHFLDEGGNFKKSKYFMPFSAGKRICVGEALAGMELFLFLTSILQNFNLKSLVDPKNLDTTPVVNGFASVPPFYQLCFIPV
Cytochrome P450 2C19 (Homo sapiens), sequence (P33261 whole entry, looked up): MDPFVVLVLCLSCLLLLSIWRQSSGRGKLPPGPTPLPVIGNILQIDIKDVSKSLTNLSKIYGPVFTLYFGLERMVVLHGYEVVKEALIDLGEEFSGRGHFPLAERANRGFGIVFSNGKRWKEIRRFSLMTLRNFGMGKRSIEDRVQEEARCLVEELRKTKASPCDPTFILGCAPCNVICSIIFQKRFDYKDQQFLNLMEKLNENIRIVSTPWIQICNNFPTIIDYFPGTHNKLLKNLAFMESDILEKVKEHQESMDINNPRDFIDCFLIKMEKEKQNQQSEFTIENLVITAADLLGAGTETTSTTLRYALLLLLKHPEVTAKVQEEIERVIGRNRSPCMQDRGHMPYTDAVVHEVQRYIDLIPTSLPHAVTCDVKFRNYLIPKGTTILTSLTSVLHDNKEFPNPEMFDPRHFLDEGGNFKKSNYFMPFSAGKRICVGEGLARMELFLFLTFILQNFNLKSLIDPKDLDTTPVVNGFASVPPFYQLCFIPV
Cytochrome P450 3A4 (Homo sapiens), sequence (P08684 whole entry, looked up): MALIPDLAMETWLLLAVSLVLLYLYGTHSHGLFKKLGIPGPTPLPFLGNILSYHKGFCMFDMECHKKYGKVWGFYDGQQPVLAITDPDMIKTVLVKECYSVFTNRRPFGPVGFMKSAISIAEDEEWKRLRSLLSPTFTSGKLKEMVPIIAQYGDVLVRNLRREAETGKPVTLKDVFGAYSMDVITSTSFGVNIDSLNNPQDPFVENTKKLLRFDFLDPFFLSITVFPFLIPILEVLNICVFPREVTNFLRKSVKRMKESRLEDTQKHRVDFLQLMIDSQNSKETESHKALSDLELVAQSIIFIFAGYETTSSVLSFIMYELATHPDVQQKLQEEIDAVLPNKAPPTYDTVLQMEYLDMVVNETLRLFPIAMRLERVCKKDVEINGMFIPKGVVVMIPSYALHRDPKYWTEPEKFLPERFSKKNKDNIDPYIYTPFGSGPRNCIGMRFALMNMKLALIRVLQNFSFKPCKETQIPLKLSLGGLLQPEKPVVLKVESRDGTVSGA
Acetylcholinesterase (Homo sapiens), sequence (P22303 whole entry, looked up): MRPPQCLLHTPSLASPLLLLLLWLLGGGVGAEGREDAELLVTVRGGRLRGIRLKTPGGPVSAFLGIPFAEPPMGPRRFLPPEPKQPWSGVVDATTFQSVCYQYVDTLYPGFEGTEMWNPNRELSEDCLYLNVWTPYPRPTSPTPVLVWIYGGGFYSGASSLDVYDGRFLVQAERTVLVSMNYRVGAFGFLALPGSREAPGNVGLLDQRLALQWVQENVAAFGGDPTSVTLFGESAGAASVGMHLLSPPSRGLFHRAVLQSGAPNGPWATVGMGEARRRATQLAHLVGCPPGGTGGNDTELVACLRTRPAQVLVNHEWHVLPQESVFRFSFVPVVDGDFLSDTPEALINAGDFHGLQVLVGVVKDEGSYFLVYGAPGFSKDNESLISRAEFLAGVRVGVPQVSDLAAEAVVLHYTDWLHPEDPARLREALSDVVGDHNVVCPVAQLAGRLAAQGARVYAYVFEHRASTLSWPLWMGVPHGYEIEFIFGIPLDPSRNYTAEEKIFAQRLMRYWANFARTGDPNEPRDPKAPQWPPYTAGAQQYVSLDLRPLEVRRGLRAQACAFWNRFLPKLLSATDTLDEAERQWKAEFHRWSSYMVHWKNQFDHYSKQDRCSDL
Cytochrome P450 2D6 (Homo sapiens), sequence (P10635 whole entry, looked up): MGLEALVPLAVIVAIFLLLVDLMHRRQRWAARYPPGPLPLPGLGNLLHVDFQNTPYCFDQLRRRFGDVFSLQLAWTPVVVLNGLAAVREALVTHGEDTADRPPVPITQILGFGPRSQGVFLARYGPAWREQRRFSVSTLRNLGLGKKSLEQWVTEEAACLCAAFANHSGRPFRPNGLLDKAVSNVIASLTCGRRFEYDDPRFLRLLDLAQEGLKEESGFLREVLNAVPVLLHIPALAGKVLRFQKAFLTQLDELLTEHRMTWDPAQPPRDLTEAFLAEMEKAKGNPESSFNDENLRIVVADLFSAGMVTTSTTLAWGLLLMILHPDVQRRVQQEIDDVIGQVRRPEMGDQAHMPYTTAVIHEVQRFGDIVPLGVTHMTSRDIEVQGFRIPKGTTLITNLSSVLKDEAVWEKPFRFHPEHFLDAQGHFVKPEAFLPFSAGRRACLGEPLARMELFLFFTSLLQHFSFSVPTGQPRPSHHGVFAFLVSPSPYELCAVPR
Cytochrome P450 1A2 (Homo sapiens), sequence (P05177 whole entry, looked up): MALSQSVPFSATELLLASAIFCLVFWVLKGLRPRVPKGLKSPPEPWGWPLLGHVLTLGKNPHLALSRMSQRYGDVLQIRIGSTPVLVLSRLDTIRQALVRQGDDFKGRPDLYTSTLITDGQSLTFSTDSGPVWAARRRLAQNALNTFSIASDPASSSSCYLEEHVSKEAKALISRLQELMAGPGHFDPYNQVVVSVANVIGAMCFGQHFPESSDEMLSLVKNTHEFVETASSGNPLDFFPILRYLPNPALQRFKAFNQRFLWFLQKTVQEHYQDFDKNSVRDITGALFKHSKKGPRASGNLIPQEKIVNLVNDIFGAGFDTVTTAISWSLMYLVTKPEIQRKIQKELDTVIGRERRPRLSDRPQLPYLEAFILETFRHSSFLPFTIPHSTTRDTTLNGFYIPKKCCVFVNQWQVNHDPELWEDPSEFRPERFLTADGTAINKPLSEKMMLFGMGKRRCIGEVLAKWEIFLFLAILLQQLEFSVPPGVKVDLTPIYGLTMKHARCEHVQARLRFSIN
Voltage-gated inwardly rectifying potassium channel KCNH2 (Homo sapiens), sequence (Q12809 whole entry, looked up): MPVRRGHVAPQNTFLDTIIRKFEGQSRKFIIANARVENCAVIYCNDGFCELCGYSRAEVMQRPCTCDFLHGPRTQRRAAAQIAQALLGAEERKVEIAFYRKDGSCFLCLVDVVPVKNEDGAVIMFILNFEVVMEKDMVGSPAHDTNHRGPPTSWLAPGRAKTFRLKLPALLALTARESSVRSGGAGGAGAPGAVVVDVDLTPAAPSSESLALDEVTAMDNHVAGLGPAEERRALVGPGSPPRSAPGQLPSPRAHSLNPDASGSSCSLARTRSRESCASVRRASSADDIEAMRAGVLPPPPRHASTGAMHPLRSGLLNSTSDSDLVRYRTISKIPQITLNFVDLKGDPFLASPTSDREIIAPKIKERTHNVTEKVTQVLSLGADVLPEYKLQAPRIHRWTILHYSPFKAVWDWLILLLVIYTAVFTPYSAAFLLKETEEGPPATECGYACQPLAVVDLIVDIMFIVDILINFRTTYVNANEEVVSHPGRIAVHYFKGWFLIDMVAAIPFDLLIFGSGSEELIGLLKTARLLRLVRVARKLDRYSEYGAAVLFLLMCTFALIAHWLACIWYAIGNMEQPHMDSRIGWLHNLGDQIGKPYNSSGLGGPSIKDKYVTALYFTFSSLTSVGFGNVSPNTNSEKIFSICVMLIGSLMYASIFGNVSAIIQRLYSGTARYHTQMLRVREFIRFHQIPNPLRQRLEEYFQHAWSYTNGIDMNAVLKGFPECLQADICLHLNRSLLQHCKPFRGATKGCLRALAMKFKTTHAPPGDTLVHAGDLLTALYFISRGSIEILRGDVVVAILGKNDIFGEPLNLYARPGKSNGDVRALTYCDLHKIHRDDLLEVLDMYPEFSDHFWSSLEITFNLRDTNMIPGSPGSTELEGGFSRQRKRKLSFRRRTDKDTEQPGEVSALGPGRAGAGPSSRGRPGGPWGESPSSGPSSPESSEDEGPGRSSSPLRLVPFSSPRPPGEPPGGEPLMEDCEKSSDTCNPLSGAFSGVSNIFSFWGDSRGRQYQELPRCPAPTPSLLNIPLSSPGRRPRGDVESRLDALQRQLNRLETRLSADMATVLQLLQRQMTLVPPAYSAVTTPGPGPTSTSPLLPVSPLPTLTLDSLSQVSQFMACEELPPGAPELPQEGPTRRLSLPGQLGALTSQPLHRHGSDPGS

CC(C)(N)Cc1ccc(Cl)cc1
active: Potency [4] 3.09 µM | Potency [7] 24.5 µM
inactive: Potency [1] | Potency [2] | Potency [3] | Potency [5] | Potency [6] | Potency [8] | Potency [9]

CN(C)CCc1c[nH]c2cccc(OP(=O)(O)O)c12
inactive: Potency [1] | Potency [2] | Potency [3] | Potency [4] | Potency [5] | Potency [6] | Potency [7] | Potency [8] | Potency [9]

N=C(N)[Se]
inactive: Potency [1] | Potency [2] | Potency [3] | Potency [4] | Potency [5] | Potency [6] | Potency [7] | Potency [8] | Potency [9]

CCCCCCC(=O)CCCCCC/C=C/C[C@@H](O)[C@H](O)[C@@](N)(CO)C(=O)O
inactive: activity change, negative = inhibition [1] 0.415% [at 23.6 µM] | activity change, negative = inhibition [2] -0.579% [at 23.8 µM] | activity change, negative = inhibition [3] -0.169% [at 23.6 µM] | activity change, negative = inhibition [4] -0.222% [at 23.6 µM] | activity change, negative = inhibition [5] 14.2% [at 23.6 µM] | activity change, negative = inhibition [6] 9.38% [at 23.6 µM] | activity change, negative = inhibition [7] -0.0703% [at 23.6 µM] | activity change, negative = inhibition [8] 0.803% [at 15.8 µM] | activity change, negative = inhibition [9] 24.6% [at 23.6 µM]

CC(C)[C@]12CC(=O)[C@H](C)[C@H]1C2
inactive: Potency [1] | Potency [2] | Potency [3] | Potency [4] | Potency [5] | Potency [6] | Potency [7] | Potency [8] | Potency [9]

CCc1ccc(C2CCNCC2)cc1
active: Potency [4] 0.617 µM
inactive: Potency [1] | Potency [2] | Potency [3] | Potency [5] | Potency [6] | Potency [7] | Potency [8] | Potency [9]

N#CN
inactive: Potency [1] | Potency [2] | Potency [3] | Potency [4] | Potency [5] | Potency [6] | Potency [7] | Potency [8] | Potency [9]

OP(O)c1ccccc1
inactive: Potency [1] | Potency [2] | Potency [3] | Potency [4] | Potency [5] | Potency [6] | Potency [7] | Potency [8] | Potency [9]

c1ccc2c(c1)CCNC2
active: Potency [4] 7.28 µM | Potency [5] 57.9 µM | Potency [6] 32.5 µM
inactive: Potency [1] | Potency [2] | Potency [3]

ClC1=C(Cl)C2(Cl)C(CBr)CC1(Cl)C2(Cl)Cl (stereo not drawn)
inactive: Potency [1] | Potency [2] | Potency [3] | Potency [4] | Potency [5] | Potency [6] | Potency [7] | Potency [8]

Cc1ccc(Cl)c(O)c1
inactive: Potency [1] | Potency [2] | Potency [3] | Potency [4] | Potency [5] | Potency [6] | Potency [7] | Potency [8] | Potency [9]

C/C=C/CC#N
inactive: Potency [1] | Potency [2] | Potency [3] | Potency [4] | Potency [5] | Potency [6] | Potency [8] | Potency [9]
active: Potency [7] 36.4 µM

CC(C)(O)C(Cl)(Cl)Cl
inactive: Potency [1] | Potency [2] | Potency [3] | Potency [4] | Potency [5] | Potency [6] | Potency [7] | Potency [8] | Potency [9]
